Measurements taken from the supplement of paper PMC3334620.
Over roughly 33,000 sequences, “E-score (-0.5 to 0.5)” has its median near -0.0059; the highest 2% begin near 0.26. What follows is part of a selection rich in the highest values, with near analogues and random picks from the rest.

target: T1, Cin5 (UniProt P40917); test: PBM E-score (8-mer binding enrichment) (E-score (-0.5 to 0.5)); higher = stronger / more preferred TF binding; settings: protein concentration: 100 nM; construct: GST-full length
T1 sequence: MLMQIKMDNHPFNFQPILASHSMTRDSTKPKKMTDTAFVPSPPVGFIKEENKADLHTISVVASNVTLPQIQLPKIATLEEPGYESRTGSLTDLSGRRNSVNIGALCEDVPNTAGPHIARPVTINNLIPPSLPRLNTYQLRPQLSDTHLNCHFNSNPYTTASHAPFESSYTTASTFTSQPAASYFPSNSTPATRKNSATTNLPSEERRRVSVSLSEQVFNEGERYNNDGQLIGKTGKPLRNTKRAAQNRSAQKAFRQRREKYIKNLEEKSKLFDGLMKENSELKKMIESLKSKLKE
Outline: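 PURExpress in vitro transcription/translation supplied GST-tagged yeast transcription factors, either full-length or DNA-binding domain. Applied at about 100-200 nM to universal all-10-mer Agilent arrays double-stranded by primer extension, the bound protein was detected with fluorescent anti-GST. E-scores, modified Wilcoxon-Mann-Whitney statistics, were given by the Universal PBM Analysis Suite to ungapped eight-base words pooled with their reverse complements after masliner normalisation.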

Sequence	PBM E-score
ATAATATG	0.289
GCTCAAAA	-0.00649
CTCCAGGA	-0.221
CTCTACAC	-0.0485
CGACACCC	-0.0488
GTATTCGA	-0.0476
TAATGTGA	0.292
GAAATCAC	0.149
ATTCCGCG	0.261
TAATACAA	0.232
ATAGTCAC	0.129
ATAACGTC	0.0919
AGGCTTAT	0.152
ACATAACC	0.235
ACATCATC	0.344
CACTAATA	0.158
CATAAATA	0.183
AGACAGAG	-0.0616
GATTAATA	0.348
CCACATAA	0.184
ACGTATCA	0.156
AAAGATAG	-0.0374
CTGCTGAC	0.26
GCAATCAA	0.195
AATCTAAT	0.0853

Sequence	PBM E-score
CATTATGA	0.13
CGTAGGTA	-0.0204
CAATAATA	0.276
ACAATAAC	0.143
AAAGCGCA	-0.0252
CTCAGCGC	0.0746
GATCCCTA	-0.0517
GTAAATAA	0.189
GATCAACA	-0.0699
CCCCCTTA	-0.342
GGTTCCCA	-0.0888
CAACCGCA	0.0315
ATATCATA	0.288
CAAGTGAG	-0.036
CATGCTTA	0.259
AACTCGAT	0.15
AATATGAC	0.163
AGCTTACG	0.337
TCTAAACA	-0.115
ATTAGGGC	-0.0867
CCTAGGGC	-0.254
AGAAACCA	0.123
AAGCTTAC	0.282
ACTATAAC	0.0218
CGTGATGA	-0.0266

Sequence	PBM E-score
GCCTCAAA	0.0112
TATCATAA	0.272
CCTCCGAG	-0.16
ACCACGCG	-0.0218
AGGCCAAC	-0.251
CCGCGTGC	-0.0723
TAAGATTA	0.274
CAATAATG	0.0624
GTCGCGAA	-0.0343
AATATTCC	0.289
AAATGGTA	0.268
CGCATCGC	-0.195
AGATGGAA	0.167
CAATCTTA	0.0906
CTGCAAAC	-0.149
AAACGCTG	-0.139
CGGGAACG	-0.00694
ATATTAAT	0.362
GGCGGCAA	-0.184
CGTATTAA	0.106
AAGTTGCC	-0.0351
ATTACCTG	0.113
AGTTCTAC	-0.141
TTCTCCAA	-0.0656
ATATCAAA	0.166

Sequence	PBM E-score
GTATCACA	0.154
ACACACCG	-0.137
AGCTACCT	-0.0535
AGGCAGTG	0.141
CGTAAAGC	-0.147
GACTAGAC	-0.179
CCTTACTA	0.0454
ATCAATTG	0.232
CATGTAAG	0.13
GTGGGGTA	0.181
CTGATGAA	0.0259
AGTTCGCA	0.0133
GTTACAAA	0.184
ATGCTTCA	0.0559
CCTCACGC	0.0561
GCCTAACC	-0.12
AACTATAT	0.294
AAGAAGAA	0.0684
ATGTAAGG	0.103
CGATATTC	0.0444
ATCGACTG	0.101
CGGGCTAA	-0.184
GCTTACCC	0.00966
AAACATGT	0.261
ACGATTAG	0.158

Sequence	PBM E-score
ATGATGTA	0.305
CGTCTGAA	-0.133
ACCCGATA	-0.0171
AGTACATC	0.0156
AGGTAATA	0.296
ACATGATA	0.187
TAATATCA	0.26
GAGTCGAC	0.063
CCACGGAC	-0.237
GTGATGTA	0.172
GTGTGATA	0.2
ATTAGATG	0.239
TCAGGCAA	-0.0467
AAATGATA	0.279
ACACATAA	0.274
ATTAACAG	0.0268
AATTTAGT	0.284
AGCTCATG	-0.0196
GAACGGAA	0.176
GTCAGCCA	0.07
CACTGAGG	-0.0826
CAACGGTA	-0.181
ATACGAAA	0.265
AAGACAAG	-0.0281
AAGGCCCT	-0.136

Sequence	PBM E-score
CACCCCCC	-0.498
ATCCGGCA	0.0463
ATTTAGTA	0.303
CTCAGGTA	0.0217
CTGCGAGA	-0.332
GTAATTAC	0.175
GTCACCGA	-0.12
ATAATACC	0.258
GAAGAATC	0.00251
GAGCTCCA	-0.092
AGCGAGCC	-0.0601
AATTACGC	0.073
CATAAGCG	0.267
AAACCTGT	0.0662
CTCAACAA	0.197
AATCGATA	0.247
AATCAGTC	0.0788
AACCCATA	0.29
ACGTTGCT	0.188
AATGTAAT	0.301
CGGGCCCC	-0.12
GTAAGCGA	0.383
CACCAGTG	-0.0701
ACATCAGC	0.0733
GAACAGGA	-0.126

Sequence	PBM E-score
ACATAAGT	0.195
GATGTAAA	0.13
TGATGTAA	0.329
TATAAAAA	0.176
CAGCAGAA	-0.0607
ACTATAGG	-0.0568
GTTGCTGA	0.12
ATTACATA	0.355
TAAGAACA	0.29
CAATGGTA	0.101
ACCTATAT	0.269
TCTGCACA	-0.00335
TTATAAAA	0.289
CTATCAAA	0.199
CATCTCAA	0.0545
CGCGGTAC	-0.0212
ATGCTTAA	0.146
GATAATTA	0.218
AAAAGCCC	-0.0247
CCCCTCAG	-0.211
CCGGCGTC	-0.0574
CGAGAGCC	-0.163
CGATATTA	0.355
CTTTAGCC	0.0446
TGATGGCA	-0.112

Sequence	PBM E-score
CACGGCCA	-0.145
ATCCTCCC	-0.103
AGATTACT	0.182
ACTAACAT	0.192
GAAAGAAC	-0.0462
ATGAATGA	0.143
ATCAATAG	0.0422
GCTTGAAA	0.0153
GTTATACA	0.181
AAACATAC	0.0238
CCTTCGTC	-0.106
AAGCTTAG	0.306
CAACCCGG	-0.222
CATTTCGC	0.111
CCGTAATA	0.203
CCTTCATC	-0.183
AAAAATTG	-0.0306
CACATAGC	-0.142
AGATTACG	0.419
ACGATTGC	0.153
AGAAGCGC	0.0405
CGTAAGCC	0.39
TTAACTAA	0.343
ACAACATC	0.0575
ACTGTAAG	0.143

Sequence	PBM E-score
GTAGATAA	0.28
CTCTTACA	0.0444
ATTACTAA	0.334
CCCACTAC	0.0221
CAAGAACA	-0.0469
CTTATTCA	0.142
ACCAATAT	0.323
ATTACAGG	0.244
CGTAATTC	0.228
AAGATATA	0.152
TAAAATAA	0.141
GAACAAAA	0.278
TAATATGA	0.262
ATGCTATC	-0.00354
CAATAGGC	-0.0915
AGGGGGGC	-0.479
AGTTCGGC	-0.0604
ACTAATTA	0.228
GGCTGCAC	-0.148
GAATCTGA	-0.0334
CATATAGG	0.0225
CTACTACA	0.173
ATATCGAA	0.221
